Our source for the growth values is PubChem BioAssay (NCI).

This is part of a sample that, as a whole, favours compounds with a hit. Of some 83,000 tested, about 20% had one in any assay.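 Single-concentration screen, 48 h exposure, 96-well plates. Endpoint: percent growth. Below 10 = active.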 Activity calls are given as the source filed them.

One assay relates to NCI-H322M lung. Kind of assay: NCI-60 one-dose screen, 48 h (100 = growth as untreated, 0 = no growth, -100 = all killed). Particulars: 10 µM unless noted.
Take `CC(C)(C)c1nn(-c2ccccc2)c2c1COCN2Cc1ccc(Cl)cc1`: the growth is 101% (inactive). `NS(=O)(=O)c1ccc(N2Cc3cc(Cl)ccc3OC3=C2C(=O)N(CC2CCCCC2)C3=O)cc1`: the growth was 65.4% (inactive).

As for `C#C[C@@]1(O)[C@@H](CO)O[C@@H](n2cc(-c3ccco3)c3c(N)ncnc32)[C@@H]1O`, the growth is 69.5% (inactive).

As for `NC(=O)CN1C(=O)c2ccccc2C1=O`, the growth is 99.1% (inactive). As to `CC1CCCN(CCCCCOc2ccc3oc4ccc(Cl)cc4c(=O)c3c2)C1` (stereo unspecified), the growth was 84.4% (inactive). `O=c1[nH]c(-c2cccc(F)c2)cc2cc(F)ccc12`: the growth is 59.1% (inactive). Same read-out and setting: in the case of `O=C(O)COc1ccc2c(=O)c3sc4c(=O)c5ccccc5c(=O)c4c3c(=O)c2c1` it was -96.5% (active); in that of `CCOC(=O)/C=C1\SC(=Nc2ccc(C#N)cc2)N(CCN2C(=O)/C(=C/C(=O)OCC)SC2=Nc2ccc(C#N)cc2)C1=O`, 86.6% (inactive).

In the case of `COC(=O)/C=C1\SC(=Nc2ccc(F)cc2)N(CCc2c[nH]c3ccccc23)C1=O`, the growth was 101% (inactive). With `CCN1CCN(Cc2ccc(NC(=O)c3cccc(C#Cc4cccc5[nH]nc(N)c45)c3)cc2C(F)(F)F)CC1`, the growth was -49.6% (active). Turning to `CC[C@H](Nc1ncnc2nc[nH]c12)c1nc2cccc(CC(=O)c3ccc(C(=O)NO)cc3)c2c(=O)n1-c1ccccc1`, the growth was 90.4% (inactive). As for `CC(=O)OCC1OC(OC2C(COC(C)=O)OC(OCCC[S-])C(OC(C)=O)C2OC(C)=O)C(OC(C)=O)C(OC(C)=O)C1OC(C)=O.[Au+].c1ccc(CN2[CH-]N(Cc3ccccc3)C(c3ccccc3)=C2c2ccccc2)cc1` (stereo unspecified), the growth was 52% (inactive). For the compound `O=S(=O)(O)c1ccc(N=NSc2ccc3ccccc3c2)cc1`, the growth is 92.8% (inactive). In the case of `C[C@H]1[C@H](C)CC[C@]2(C(=O)OCCOCCOCC[P+](c3ccccc3)(c3ccccc3)c3ccccc3)CC[C@]3(C)C(=CC[C@@H]4[C@@]5(C)CC[C@H](OC(=O)C(Cl)Cl)C(C)(C)[C@@H]5CC[C@]43C)[C@H]12`, the growth was 27.8% (inactive).

Turning to `O=c1c2ccccc2oc2ccc(OCCCCCN3CCCCCC3)cc12`, the growth is 85.9% (inactive). Take `Nc1c(C(=O)Nc2ccccn2)sc2nc3c(cc12)C(=O)CCC3`: the growth is 43.6% (inactive). For `COc1ccc(-n2cc(-c3ccc(Cl)c(Cl)c3)[nH]c2=O)cc1OC`, the growth is 75.9% (inactive).

For `Cc1ccc(C(=O)/C(=C/c2ccc([N+](=O)[O-])cc2)S(=O)Cc2ccccc2)cc1` (stereo unspecified), the growth is 81.6% (inactive). Consider `C=CCn1c(CN2CCN(c3cc4c(cc3F)c(=O)c(C(=O)O)cn4C3CC3)CC2)n[nH]c1=S`, for which the growth is 88.6% (inactive). For the compound `CC(=O)c1ccc(NC(=O)CSc2nnc(-c3cc(-c4ccc(C)cc4)nc4ccccc34)o2)cc1`, the growth was 86.5% (inactive). For `Cn1cc(-c2ccc3c(c2)ncn3-c2ccc(CC(=O)Nc3cc(C(C)(C)C)on3)cc2)cn1`, the growth is 8.78% (active). Turning to `CN(C)[C@@H]1C(=O)C(C(N)=O)=C(O)[C@@]2(O)C(=O)C3=C(O)c4c(O)cc(CN5CCc6ccccc6C5)c(Cl)c4C[C@H]3C[C@@H]12`, the growth was -87.2% (active).

For the compound `CC(=O)Oc1c2c(nc3c1c1ccccc1n3Cc1ccccc1)-c1ccccc1C2`, the growth was 92.2% (inactive).

Consider `CC(C)(C)c1nc2c(s1)c1nc(N)ncc1c1ccc(NS(=O)(=O)c3c(F)cccc3F)c(F)c12`, for which the growth is 60.4% (inactive). With `COc1cc(C(=O)N2CCN(c3ccccc3OC)CC2)c(NC(=O)c2cnccn2)cc1OCc1ccccc1`, the growth is 69.4% (inactive). In the case of `c1ccc(-c2cn3ccnc3c(-c3ccc4c(c3)ncn4C3CCCCC3)n2)cc1`, the growth was 97.1% (inactive). On to `C#Cc1ccccc1NC(=O)c1sc2nc3c(cc2c1N)CCCCC3`, for which the growth was 101% (inactive).

Consider `O=C1[C@@H](OS(=O)(=O)CC(F)(F)F)[C@H](c2ccc(F)cn2)N1c1cc2c3ccccc3ccc2c2ccccc12`, for which the growth was 104% (inactive). Take `CC(C)CSc1nc(Nc2ccccc2)c(C#N)c(-c2ccc(F)cc2)n1`: the growth is 27.9% (inactive).

The next assay deals with HOP-62 NSCLC. The description is as above. Particulars: 10 µM unless noted.
For `Cc1cc2ccccc2c[n+]1CC(=O)c1ccc(-c2ccccc2)cc1`, the growth was 67.1% (inactive). In the case of `COC(=O)c1ccc2c(c1)n(Cc1ccc3ccccc3c1)c[n+]2Cc1ccc2ccccc2c1`, the growth is 63.8% (inactive). Take `Cc1c(Cl)cccc1NC(=O)c1sc2nc3c(cc2c1N)CCCCC3`: the growth was 43.2% (inactive). As to `C=C1C(=O)O[C@H]2[C@H]1CC/C(COC(=O)c1cn(C)c3ccccc13)=C\CC[C@@]1(C)O[C@@H]21`, the growth was 32.4% (inactive).

`Sc1cccc2cccnc12`: the growth was 36.7% (inactive). As to `O=C(CCl)N1CCCc2ccccc21`, the growth is 107% (inactive). For the compound `Cc1cccc(C)c1NC(=O)CN(CC(C)C)CC(O)COc1ccccc1` (stereo unspecified), the growth is 90% (inactive).

On to `OCCNc1nc(NCCO)nc(Nc2ccc(C3=NN(c4cc(Cl)cc(Cl)c4)C(c4ccc(Cl)cc4)C3)cc2)n1` (stereo unspecified), for which the growth was 15.9% (inactive). `CC(C)(C)c1nn(-c2ccccc2)c2c1COCN2Cc1ccc(Cl)cc1`: the growth was 93% (inactive).

For `NS(=O)(=O)c1ccc(N2Cc3cc(Cl)ccc3OC3=C2C(=O)N(CC2CCCCC2)C3=O)cc1`, the growth was -60.9% (active).

`C#C[C@@]1(O)[C@@H](CO)O[C@@H](n2cc(-c3ccco3)c3c(N)ncnc32)[C@@H]1O`: the growth is 67.7% (inactive). With `NC(=O)CN1C(=O)c2ccccc2C1=O`, the growth is 101% (inactive). `CC1CCCN(CCCCCOc2ccc3oc4ccc(Cl)cc4c(=O)c3c2)C1` (stereo unspecified): the growth is 85.7% (inactive). On the same count and under the same terms, for `O=c1[nH]c(-c2cccc(F)c2)cc2cc(F)ccc12` the value was 31.9% (inactive); for `O=C(O)COc1ccc2c(=O)c3sc4c(=O)c5ccccc5c(=O)c4c3c(=O)c2c1`, -81.1% (active); for `CCOC(=O)/C=C1\SC(=Nc2ccc(C#N)cc2)N(CCN2C(=O)/C(=C/C(=O)OCC)SC2=Nc2ccc(C#N)cc2)C1=O`, 51.3% (inactive). Turning to `COC(=O)/C=C1\SC(=Nc2ccc(F)cc2)N(CCc2c[nH]c3ccccc23)C1=O`, the growth was 104% (inactive).

Regarding `CCN1CCN(Cc2ccc(NC(=O)c3cccc(C#Cc4cccc5[nH]nc(N)c45)c3)cc2C(F)(F)F)CC1`, the growth was -76.4% (active).

As to `CC[C@H](Nc1ncnc2nc[nH]c12)c1nc2cccc(CC(=O)c3ccc(C(=O)NO)cc3)c2c(=O)n1-c1ccccc1`, the growth was 83.2% (inactive). The same measure, in the same setting: in the case of `CC(=O)OCC1OC(OC2C(COC(C)=O)OC(OCCC[S-])C(OC(C)=O)C2OC(C)=O)C(OC(C)=O)C(OC(C)=O)C1OC(C)=O.[Au+].c1ccc(CN2[CH-]N(Cc3ccccc3)C(c3ccccc3)=C2c2ccccc2)cc1` (stereo unspecified) it was 31.8% (inactive). The same measure, in the same setting: in the case of `O=S(=O)(O)c1ccc(N=NSc2ccc3ccccc3c2)cc1` it was 108% (inactive); in that of `C[C@H]1[C@H](C)CC[C@]2(C(=O)OCCOCCOCC[P+](c3ccccc3)(c3ccccc3)c3ccccc3)CC[C@]3(C)C(=CC[C@@H]4[C@@]5(C)CC[C@H](OC(=O)C(Cl)Cl)C(C)(C)[C@@H]5CC[C@]43C)[C@H]12`, 25.3% (inactive).

Turning to `O=c1c2ccccc2oc2ccc(OCCCCCN3CCCCCC3)cc12`, the growth is 92.5% (inactive). Consider `Nc1c(C(=O)Nc2ccccn2)sc2nc3c(cc12)C(=O)CCC3`, for which the growth was 40.6% (inactive).

As to `COc1ccc(-n2cc(-c3ccc(Cl)c(Cl)c3)[nH]c2=O)cc1OC`, the growth was 97.3% (inactive). For `Cc1ccc(C(=O)/C(=C/c2ccc([N+](=O)[O-])cc2)S(=O)Cc2ccccc2)cc1` (stereo unspecified), the growth was 47.9% (inactive). Consider `C=CCn1c(CN2CCN(c3cc4c(cc3F)c(=O)c(C(=O)O)cn4C3CC3)CC2)n[nH]c1=S`, for which the growth was 99.8% (inactive). Regarding `CC(=O)c1ccc(NC(=O)CSc2nnc(-c3cc(-c4ccc(C)cc4)nc4ccccc34)o2)cc1`, the growth was 17.6% (inactive). In the case of `Cn1cc(-c2ccc3c(c2)ncn3-c2ccc(CC(=O)Nc3cc(C(C)(C)C)on3)cc2)cn1`, the growth is 36.2% (inactive). For the compound `CN(C)[C@@H]1C(=O)C(C(N)=O)=C(O)[C@@]2(O)C(=O)C3=C(O)c4c(O)cc(CN5CCc6ccccc6C5)c(Cl)c4C[C@H]3C[C@@H]12`, the growth is -85.4% (active). As for `CC(=O)Oc1c2c(nc3c1c1ccccc1n3Cc1ccccc1)-c1ccccc1C2`, the growth is 79.7% (inactive). Same read-out and setting: in the case of `CC(C)(C)c1nc2c(s1)c1nc(N)ncc1c1ccc(NS(=O)(=O)c3c(F)cccc3F)c(F)c12` it was 84.1% (inactive).

Consider `COc1cc(C(=O)N2CCN(c3ccccc3OC)CC2)c(NC(=O)c2cnccn2)cc1OCc1ccccc1`, for which the growth is 84.9% (inactive). On the same count and under the same terms, for `c1ccc(-c2cn3ccnc3c(-c3ccc4c(c3)ncn4C3CCCCC3)n2)cc1` the value was 87.1% (inactive); for `C#Cc1ccccc1NC(=O)c1sc2nc3c(cc2c1N)CCCCC3`, 99.5% (inactive).

Take `O=C1[C@@H](OS(=O)(=O)CC(F)(F)F)[C@H](c2ccc(F)cn2)N1c1cc2c3ccccc3ccc2c2ccccc12`: the growth was 88.6% (inactive). Turning to `CC(C)CSc1nc(Nc2ccccc2)c(C#N)c(-c2ccc(F)cc2)n1`, the growth is 7.29% (active).
